Source: PubChem
MCF10A rerep: inducers of DNA re-replication in MCF 10A breast cells; 2.9% of 350,000 active; MCF 10A DNA re-replication, Hoechst nuclear intensity, 48 h; Potency, µM (series often up to 46.1 µM), without a hit: at the top dose activity, positive = re-replication, most hits filed as activators; note: % of control where 0% means no effect; nearly all actives have a fitted effect of over 50% in size
AT treatment: potential ataxia-telangiectasia treatment; F2112 A-T fibroblasts, KAP-1 phosphorylation AlphaLISA; neocarzinostatin DNA damage 30 min before lysis; Potency, µM (titrated, usually from 57.5 µM), inactives show at the top dose activation, hits mostly activators; 0.19% of 320,000 active; AID 485349; note: % of control where 0% means no effect; nearly all actives have a fitted effect of over 45% in size
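ATM-like activity read as KAP-1 phosphorylation via AlphaLISA donor/acceptor antibody pairs after lysis and 6 hr at 25C. Cells were ATM-null patient fibroblasts (F2112, hTERT), dosed 60 min, then exposed to the DSB inducer NCS for 30 min.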
SW480 rerep: DNA re-replication induction in SW480 cells. Potency, µM (highest dose often 46.1 µM), inactives show top-dose re-replication activation, hits mostly activators. 1.8% of 340,000 active. SW480 DNA re-replication, Hoechst DNA content imaging, 48 h; note: % of control where 0% means no effect; nearly all actives have a fitted effect of over 55% in size
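Hoechst fluorescence of nuclei (405 nm excitation, 500-530 nm emission) measured by plate-scanning imager after 48 hr compound exposure at 37 C; re-replication scored as increased number of nuclei with elevated intensity.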
ELG1 repair inh: blocks ELG1-dependent DNA repair in HEK293T cells. HEK293T ELG1-luciferase reporter, luminescence, 16 h; DNA damage induced by 5-fluorouridine. Potency, µM (top dose mostly 46.1 µM), without a hit: at the highest dose activity change, negative = inhibition, usual class: inhibitors. 2.3% of 330,000 active. AID 504467; note: % is set by controls: 0 for no effect and ±100 for the full control effect; nearly all actives have a fitted effect of over 55% in size
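Luminescence from the luciferase reporter, measured 30 min after ONE-Glo reagent at room temperature, was the read-out. Beforehand, 2,000 cells per well were exposed for 16 hr at 37 °C to 5-fluorouridine together with compound or vehicle.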
ELG1 genotoxic: induces genotoxicity in HEK293T cells with luciferase-tagged ELG1. HEK293T ELG1-luciferase reporter, luminescence, 16 h. Potency, µM (highest dose often 46 µM), for the others: at the top dose activity change, positive = activation, hits mostly activators. 1.3% of 330,000 active; note: % of control where 0% means no effect; nearly all actives have a fitted effect of over 60% in size
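DMSO vehicle served as control against compound-treated ELG1-luciferase HEK293T cells; exposure lasted 16 hr at 37 °C and 5% CO2, followed by ONE-Glo luminescence detection after 30 min.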
p53 reactivation: restores transcriptional activity of mutant p53; H1299 p53-A138V BP100-luciferase reporter, luminescence, 24 h; Potency, µM (highest dose often 92.2 µM), without a hit: at the highest dose activity change, positive = activation, hits mostly activators; 0.063% of 320,000 active; note: % of control where 0% means no effect; nearly all actives have a fitted effect of over 45% in size
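p53-null H1299 cells stably carrying temperature-sensitive p53-A138V and a BP100-luciferase reporter were pinned with compounds (4-point, 1:5 series) and held 24 hrs at 37 deg C. Luminescence was read 10 min after detection reagent.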
Starred values were filed as active, the others as inactive; ? = inconclusive; · = no result given; [ ] = dose if it differs, or a comment. Rows were chosen to be rich in hits. Some 7.1% of all compounds tested hit in one or more screens of this group. Calls come from the whole dose curve; as a rule, active = well fitted curve in the direction sought with a large enough effect; inconclusive = small, poorly fitted or top-dose-only effect, or another doubt; inactive = no such curve, though single readings can be large; an effect the other way counts as inactive or inconclusive. Potency is the fitted concentration of half-maximal effect.

SMILES	MCF10A rerep	AT treatment	SW480 rerep	ELG1 repair inh	ELG1 genotoxic	p53 reactivation
O=C(c1ccco1)N1CCN(C(=O)c2ccco2)C1=S	2.6µM*	·	5.8µM*	·	·	·
COc1ccccc1-c1cc(C(=O)N2CCc3ccccc3C2)c2ccccc2n1	·	1%	·	13µM*	-6%	-10%
CCCc1cc(C(=O)Nc2nccs2)cs1	0%	-3%	?	?	1.3µM*	21%
COC(=O)C(=C/C(C)=C/c1cccnc1)C(=O)OC	8.2µM*	11%	?	?	-12%	-12%
CCN1CCN(Cc2ccc(NC(=O)c3cc(NC(=O)c4cncc(-c5ccc(C#N)cc5)c4)cc(OC)c3)cc2C(F)(F)F)CC1	10µM*	-10%	24%[9.22 µM]	26%	6%	1%
CCN1CCC(O)(C(C(=O)OC)c2ccccc2)CC1 (stereo unspecified)	2%	·	-2%	·	·	·
Oc1ccc2ccccc2c1CNc1ccc2ccccc2c1	21µM*	·	?	·	·	·
CC(=O)c1c(C)[nH]c(C(=O)OCC(=O)Nc2cc(C)on2)c1C	11%	2%	-4%	-28%	6%	0%
CCN(CC)S(=O)(=O)c1cccc(NC(=O)Nc2cccc(C(F)(F)F)c2)c1	23µM*	8%	?	13µM*	-10%	-15%
COc1cccc(C(=O)NCCSc2c(C)[nH]c3ccccc23)c1OC	?	-5%	1%	23µM*	-12%	-6%
Cc1cccc(C2=NN(c3ccccc3)[C@@H](C(=O)N3CCOC3=O)[C@@H]2C)c1	16%	9%	-25%	-5%	1%	4%
O=C1C=C(c2cccc3c2sc2ccccc23)C[C@@H](c2ccc(F)cc2)C1	23%	10%	-9%	13µM*	-1%	1%
COC(=O)/C(=C1/Oc2ccc(C(C)(C)C)cc2S1)C(F)(F)F	-2%	-3%	-7%	?	?	9%
O=C(COC(=O)c1cccc(Br)c1)NCCNC(=O)COC(=O)c1cccc(Br)c1	-10%	15%	5%	6.5µM*	-9%	0%
CCOC(=O)C1=NN(c2cccc(Cl)c2)C2=NC(C)=C(C(=O)OC)C(c3cccs3)N12 (stereo unspecified)	8%	-2%	-31%	21µM*	-5%	2%
CCNC(=S)N(Cc1cc2cc(C)cc(C)c2[nH]c1=O)C1CCCC1	6%	4%	-3%	12%	0%	-5%
CCC(SC1=NCCS1)C(=O)Nc1nnc(-c2ccccc2OC)s1 (stereo unspecified)	?	-4%	10%	18µM*	-15%	-1%
Cc1ccc(NC(=O)NC(=O)COc2ccccc2C(N)=O)c(C)c1	5%	3%	-11%	?	11%	7%
CN(C(=O)c1cccc(NC(=O)Cc2ccc(NC(=O)C3CCCN(C(=O)c4ccccc4)C3)cc2)c1)C1CCCC1 (stereo unspecified)	2%	·	?	·	·	·
CC1CCCCC12NC(=O)N(CC(=O)Nc1ccc3[nH]c(=O)[nH]c3c1)C2=O (stereo unspecified)	1%	14%	0%	?	-2%	3%
C=C(C(=O)c1ccccc1)C(C)CC(=O)c1ccccc1 (stereo unspecified)	?	-3%	21µM*	?	-4%	-31%
Cn1c(CSCc2ccc(Cl)cc2Cl)n[nH]c1=S	-1%	3%	5%	-2%	-9%	2%
Cc1ccccc1CN1CCC(n2nccc2NC(=O)CCOc2ccccc2)CC1	1%	-10%	?	?	-2%	4%
Cc1ccccc1N=C1SC(CC(=O)Nc2ccc3ccccc3c2)C(=O)N1Cc1ccccn1 (stereo unspecified)	19%	·	?	?	-6%	2%
O=C(O)c1ccc(-c2nc(-c3ccccc3)c(-c3cccs3)[nH]2)cc1	1%	-3%	0%	15%	1%	-3%
SMILES	MCF10A rerep	AT treatment	SW480 rerep	ELG1 repair inh	ELG1 genotoxic	p53 reactivation
COc1ccc(/C=C/c2ccc3cccc(O)c3n2)cc1Br	6%	1%	10%	?	?	?
O=C(O)c1cc(S(=O)(=O)NCCCN2CCCC2=O)ccc1Cl	-2%	16%	-10%	?	-3%	-3%
CCN(C(=O)COC(=O)CN(C)S(=O)(=O)c1ccc(NC(C)=O)cc1)C1CCS(=O)(=O)C1 (stereo unspecified)	-2%	15%	1%	0%	3%	-6%
CCCCCCn1c(COc2ccccc2F)nnc1SCC(=O)N1c2ccccc2NC(=O)C1(C)C	21µM*	-1%	?	?	-6%	-15%
CC(C)(C)C1CCC(OCC(O)CN2CCCC2)CC1 (stereo unspecified)	7%	0%	-6%	2%	-8%	25%
Oc1ccc(C[C@@H]2CNCCN2CCc2cccc(F)c2)cc1	-4%	-3%	9%	-7%	1%	-13%
O=C(CN1C(=O)C(=O)N(Cc2ccccc2)C1=O)Nc1ccc(OC(F)F)cc1	2%	1%	-3%	-5%	2%	-12%
COc1cc(/C=N/n2c(-c3ccccc3)n[nH]c2=S)cc(OC)c1OC	?	-8%	-29%	4.1µM*	4%	-5%
O=C(NCCc1ccccc1)C(c1ccc(F)cc1)N(C(=O)c1csnn1)C1CC1 (stereo unspecified)	-20%	0%	1%	-9%	-7%	0%
CCOc1ncccc1C(=O)N1CCCSC1=Nc1ccc(C(C)=O)cc1	0.92µM*	0%	8%	15%	5%	-1%
O=C(CC1SC(=Nc2ccccc2)N(Cc2ccccn2)C1=O)Nc1ccc(Br)cc1 (stereo unspecified)	23µM*	-20%	16µM*	-10%	-5%	13%
CS(=O)(=O)N(CC(=O)O)c1cc(C(F)(F)F)ccc1Cl	2%	-6%	-39%	30%	-1%	9%
COc1ccc2c(c1)C(c1cccs1)=NNC(c1ccncc1)=N2	-2%	1%	?	?	-6%	-4%
CC(=O)Nc1c(Cl)cc2c(c1Cl)Cc1cc(C#N)ccc1-2	1%	·	14%	·	·	·
CC(CNC(=O)COc1ccc2c(c1)OCO2)c1ccccc1 (stereo unspecified)	4%	7%	25%	16%	5%	-1%
